Laboratory results from PubChem BioAssay AID1159580 (chemical genetic matrix, 2015).
The whole screen tested about 5,500 compounds, of which about 2,000 (36%) were called active. Another 18% or so got no clear call; they are omitted. Cut-off read from the data, not from the text of the source: active = normalized growth mostly below about 0.91 (no sharp cut-off); inconclusive = no clear call, values can overlap the other calls; inactive = mostly above about 0.92. This is one part of the list.

Experiment: chemical genetic growth profiling, strain panel (AID 1159580);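 note: tested at 20 µM; growth read once vehicle control cultures reached saturation at 30 °C; 1 = growth at the plate median or of vehicle wells; lower values mean less growth of the strain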
Conditions: S. cerevisiae deletion strains, growth OD

Measured: normalized growth

CCC1(O)C(=O)OCc2c1cc1n(c2=O)Cc2cc3ccccc3nc2-1 (stereo unspecified)
inactive: locus YAL040C, strain CLN3, active compounds read low 0.953 | locus YCL061C, strain MRC1 (second series), active compounds read low 0.977 | locus YER002W, strain NOP16, active compounds read low 0.971 | locus YGR078C, strain PAC10, active compounds read low 1.01 | locus YMR263W, strain SAP30, active compounds read low 0.98 | locus YNL128W, strain TEP1, active compounds read low 0.906 | locus YNL175C, strain NOP13, active compounds read low 0.998 | locus YNL197C, strain WHI3, active compounds read low 0.976 | locus YNL322C, strain KRE1, active compounds read low 0.971 | locus YPL241C, strain CIN2, active compounds read low 0.984
active: locus YAL013W, strain DEP1, active compounds read low 0.872 | locus YDR363W, strain ESC2, active compounds read low 0.724 | locus YGR229C, strain SMI1, active compounds read low 0.672 | locus YMR307W, strain GAS1, active compounds read low 0.904 | locus YNL224C, strain SQS1, active compounds read low 0.897 | locus YOR083W, strain WHI5 (second series), active compounds read low 0.867
